From the supplement of paper PMC7669877
± gives the uncertainty stated by the source.

Tested on: Candidatus Liberibacter solanacearum in potato hairy roots
Assay: relative CLso titer (% of untreated control); higher = less inhibition of bacterial titer
Conditions: 10 µM; 72 h
Description: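 Primary screen of ~220 Spectrum collection (MicroSource) compounds at 10 µM (0.1% DMSO) on Candidatus Liberibacter solanacearum-infected potato hairy roots in multi-well plates (Gamborg B-5 medium, vacuum infiltrated, 21 °C, dark, 72 h). CLso titer was measured by qPCR of 16S rDNA normalised to potato RPL2 (2^-ddCq), pairwise-standardised against untreated controls, averaged over two biological replicates and expressed as % of untreated.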

Compound | relative CLso titer [%]
C[C@H]1c2cccc(O)c2C(=O)C2=C(O)[C@]3(O)C(=O)C(C(N)=O)=C(O)[C@@H](N(C)C)[C@@H]3[C@@H](O)[C@@H]21 | 125 ± 12
C[C@@H]1O[C@@H]1P(=O)(O)O | 155 ± 15
Cn1nnnc1SCC1=C(C(=O)O)N2C(=O)[C@@H](NC(=O)[C@H](O)c3ccccc3)[C@H]2SC1 | 133 ± 14
CCN1CCC[C@H]1CNC(=O)c1cc(S(N)(=O)=O)ccc1OC | 118 ± 86
CCCCCCCCCCCCCCCC(=O)OC[C@@H](NC(=O)C(Cl)Cl)[C@H](O)c1ccc([N+](=O)[O-])cc1 | 79.3 ± 10
C[C@H](CCC(=O)O)[C@H]1CC[C@H]2[C@@H]3C(=O)C[C@@H]4CC(=O)CC[C@]4(C)[C@H]3CC(=O)[C@]12C | 212 ± 78
CC1(C)OC(=O)C(OCC2CC2)=C1c1ccc(S(C)(=O)=O)cc1 | 53.8 ± 6.5
COC(=O)C1=C(C)NC(C)=C(C(=O)OCCN(C)Cc2ccccc2)C1c1cccc([N+](=O)[O-])c1 (stereo not given) | 121 ± 15
CN(C)CCCN1c2ccccc2Sc2ccc(Cl)cc21 | 46.9 ± 8.8
CC(C)(Oc1ccc(CCNC(=O)c2ccc(Cl)cc2)cc1)C(=O)O | 153 ± 64
CN1CCOC(c2ccccc2)c2ccccc2C1 (stereo not given) | 100 ± 38
COc1cc(NS(=O)(=O)c2ccc(N)cc2)ncn1 | 60.3 ± 11
Cc1cc(C2CCCCC2)n(O)c(=O)c1 | 44.1 ± 7.6
O=C(O)CCC(=O)OC[C@@H](NC(=O)C(Cl)Cl)[C@H](O)c1ccc([N+](=O)[O-])cc1 | 49.1 ± 3.2
Cn1c([N+](=O)[O-])cnc1COC(N)=O | 81.53 ± 0.13
CCN(CC)C(=S)SSC(=S)N(CC)CC | 82.7 ± 6
CC(=O)OCC1=C(C(=O)O)N2C(=O)[C@@H](NC(=O)CSc3ccncc3)[C@H]2SC1 | 70.6 ± 0.88
CN(C)CCOC(c1ccc(Cl)cc1)c1ccccn1 (stereo not given) | 35.2 ± 4.8
CCN(CC)CCOC(=O)C1(C2CCCCC2)CCCCC1 | 90.3 ± 40
COc1ccc2c3c1O[C@H]1C[C@@H](O)C=C[C@@]31CCN(C)C2 | 104 ± 28

Compound | relative CLso titer [%]
CCn1nc(C(=O)O)c(=O)c2cc3c(cc21)OCO3 | 28.6 ± 0.62
CC[C@H]1OC(=O)[C@H](C)[C@@H](O[C@H]2C[C@@](C)(OC)[C@@H](O)[C@H](C)O2)[C@H](C)[C@@H](O[C@@H]2O[C@H](C)C[C@H](N(C)C)[C@H]2O)[C@](C)(O)C[C@@H](C)C(=O)[C@H](C)[C@@H](O)[C@]1(C)O | 197 ± 120
CC(C)CCCC(C)N (stereo not given) | 93.3 ± 14
CC1=C(C(=O)O)N2C(=O)[C@@H](NC(=O)[C@H](N)C3=CCC=CC3)[C@H]2SC1 | 114 ± 86
CN(C)/N=N/c1[nH]cnc1C(N)=O | 84.5 ± 19
CC(=O)N(O)CCCCCNC(=O)CCC(=O)N(O)CCCCCNC(=O)CCC(=O)N(O)CCCCCN | 210 ± 59
OC[C@@H](O)[C@@H](O)[C@H](O)[C@H](O)CO | 70.5 ± 11
CO[C@@]1(NC(=O)CSCC#N)C(=O)N2C(C(=O)O)=C(CSc3nnnn3C)CS[C@@H]21 | 114 ± 30
CC(=O)OCC(=O)[C@H]1CC[C@H]2[C@@H]3CCC4=CC(=O)CC[C@]4(C)[C@H]3CC[C@]12C | 104 ± 18
Nc1cccc2c1CN(C1CCC(=O)NC1=O)C2=O (stereo not given) | 143 ± 43
CC(NCCc1ccc(O)cc1)C(O)c1ccc(O)cc1 (stereo not given) | 82.6 ± 20
CN(C)CCOC(c1ccccc1)c1ccccc1.Cn1c(=O)c2[nH]c(Cl)nc2n(C)c1=O | 127 ± 74
O=C(O)c1cc(-c2ccc(F)cc2F)ccc1O | 115 ± 58
COc1cccc2c1C(=O)c1c(O)c3c(c(O)c1C2=O)C[C@@](O)(C(C)=O)C[C@@H]3O[C@H]1C[C@H](N)[C@H](O)[C@H](C)O1 | 202 ± 6.5
NC12CC3CC(CC(C3)C1)C2 | 42.5 ± 3.2
CCOC(=O)c1cccc(N)c1 | 113 ± 8.9
CC1=C(C(=O)O)N2C(=O)[C@@H](NC(=O)[C@H](N)c3ccc(O)cc3)[C@H]2SC1 | 49.7 ± 6.2
NS(=O)(=O)c1cc(C2(O)NC(=O)c3ccccc32)ccc1Cl (stereo not given) | 58.5 ± 3.2
Nc1ncn([C@@H]2O[C@H](CO)[C@@H](O)[C@H]2O)c(=O)n1 | 64.8 ± 5.8
Cc1cc(-c2ccccc2)nnc1NCCN1CCOCC1 | 86.8 ± 63
